This is an account of results in PubChem BioAssay (NCI).

The panel holds about 83,000 compounds, 20% with a hit somewhere; the sample as a whole holds those more often.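 48-hour exposure, single concentration, 96-well plates; percent growth endpoint where 0 means no net growth. Active: below 10.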 A number with no mark means an inactive call. Calls of active or inactive are those of the source.

Test systems include T-47D breast; BT-549 breast; MDA-MB-435 melanoma; SW-620 colon; MCF7 breast; HCT-116 colon; HCC-2998 colon; KM12 colon.
Holding throughout (assay): NCI-60 one-dose screen, 48 h (100 = growth as untreated, 0 = no growth, -100 = all killed)
Conditions in all cases: 10 µM unless noted

As to `Cc1ccc(C(=O)CSc2nc(-c3ccc(Br)cc3)c(C#N)c(=O)[nH]2)cc1`, the growth in the test with T-47D breast was 93%; in the test with BT-549 breast, 94%; in the test with MDA-MB-435 melanoma it was 93.2%; in the test on SW-620 colon it was 92.2%; with MCF7 breast, 101%; in the test on HCT-116 colon, 95.9%. Moreover, the growth is 101% in the test on HCC-2998 colon and 97.4% with KM12 colon.

For `O=C1NC(=Nc2ccc(Cl)cc2)S/C1=C\c1cn(-c2ccccc2)nc1-c1ccccc1`, the growth in the test with T-47D breast was 47.4%; in the test on BT-549 breast, 84.3%; in the test with MDA-MB-435 melanoma, 90.1%; in the test with SW-620 colon, 75.2%; in the test on MCF7 breast it was 69.1%; in the test on HCT-116 colon it was 63.8%. For the same compound, the growth with HCC-2998 colon was 100%; with KM12 colon, 97.5%.

With `O=C(Nc1ccc(Cl)cc1)Nc1ccc(Cl)c(C(F)(F)F)c1`, the growth was -5.38% (active) in the test with T-47D breast; 14.4% with BT-549 breast; -5.12% (active) with MDA-MB-435 melanoma; 5.74% (active) in the test with SW-620 colon; 9.91% (active) in the test on MCF7 breast; 2.77% (active) in the test with HCT-116 colon. The growth is -34.8% (active) in the test with HCC-2998 colon and 3% (active) in the test on KM12 colon.

As for `O=C(CC(SCc1ccccc1)c1ccccc1)c1ccccc1` (stereo not given), the growth was 74.7% in the test with T-47D breast; 94% in the test on BT-549 breast; 84.6% with MDA-MB-435 melanoma; 83.5% in the test on SW-620 colon; 14.6% in the test on MCF7 breast; 37.2% in the test on HCT-116 colon. Further, the growth was 99.9% with HCC-2998 colon and 84.8% with KM12 colon.

With `O=[N+]([O-])c1ccc(OCCO)cc1`, the growth with T-47D breast is 101%; in the test with BT-549 breast it was 109%; in the test on MDA-MB-435 melanoma, 105%; in the test on SW-620 colon, 101%; with MCF7 breast, 94.3%; in the test with HCT-116 colon, 103%. For the same compound, the results for the growth in the test on HCC-2998 colon and in the test on KM12 colon were 113% and 106%, respectively.

With `CCCCN(CCCC)CC(C)(C)C(O)c1ccc(OC)c2ccccc12` (stereo not given), the growth is 52.9% in the test on T-47D breast; 57.1% with BT-549 breast; 59.3% with MDA-MB-435 melanoma; 33.4% in the test with SW-620 colon; 45.5% in the test with MCF7 breast; 3.51% (active) with HCT-116 colon. Further, the values for the growth in the test with HCC-2998 colon and in the test on KM12 colon were 51.9% and 45.1%, respectively.

`COc1ccc(C(=O)COc2ccc(/C=C3\Oc4ccccc4C3=O)cc2)cc1`: the growth in the test on T-47D breast is 73.8%; in the test on BT-549 breast, 114%; with MDA-MB-435 melanoma, 59.7%; in the test on SW-620 colon it was 110%; with MCF7 breast, 115%; with HCT-116 colon, 92.9%. The growth in the test on HCC-2998 colon is 115%; in the test on KM12 colon, 107%.

As for `O=C(Nc1ccccc1Cl)Oc1ccc(-c2ccccc2)cc1`, the growth in the test on T-47D breast is 106%; with BT-549 breast, 113%; in the test with MDA-MB-435 melanoma it was 101%; in the test with SW-620 colon, 112%; with MCF7 breast, 110%; in the test on HCT-116 colon, 110%. In addition, the growth in the test with HCC-2998 colon is 119%; in the test on KM12 colon, 120%.

Consider `COc1ccc(-c2csc(C3=C(O)CN(C(C)C)C3=N)n2)cc1OC`, for which the growth in the test with T-47D breast was 91.4%; with BT-549 breast, 112%; in the test on MDA-MB-435 melanoma, 116%; in the test on SW-620 colon, 104%; in the test on MCF7 breast, 129%; in the test on HCT-116 colon, 96.3%. In addition, the growth was 116% in the test with HCC-2998 colon and 99.6% with KM12 colon.

As for `CCOc1ccccc1-c1cc(-c2cccs2)c(C#N)c(=O)[nH]1`, the growth is 26.7% in the test on T-47D breast; 85.6% in the test on BT-549 breast; 31.2% in the test with MDA-MB-435 melanoma; 80.9% in the test on SW-620 colon; 37.1% in the test with MCF7 breast; 92.3% with HCT-116 colon. Moreover, the growth is 92.2% in the test on HCC-2998 colon and 83.9% with KM12 colon.

`Cc1ccc2nc(NC(=O)CSc3nc(-c4ccccc4)c(C#N)c(=O)n3Cc3ccccc3)sc2c1`: the growth is -80.8% (active) in the test on T-47D breast; 89.3% with BT-549 breast; 45.7% in the test on MDA-MB-435 melanoma; 87.4% in the test on SW-620 colon; 86.2% with MCF7 breast; 95.9% in the test with HCT-116 colon. The growth is 118% in the test with HCC-2998 colon and 90.6% in the test on KM12 colon.

As for `Cc1c(C(=O)N[C@@H](Cc2ccccc2)C(=O)C(=O)NCCc2ccccc2)[nH]c2ccccc2c1=O`, the growth with T-47D breast is 101%; in the test with BT-549 breast, 124%; in the test with MDA-MB-435 melanoma, 101%; in the test with SW-620 colon, 105%; in the test on MCF7 breast, 92.3%; in the test with HCT-116 colon, 106%. Besides, the growth with HCC-2998 colon is 100%; in the test on KM12 colon it was 103%.

Turning to `COC(=O)[C@]12CC[C@@H](C)[C@H](C)[C@@H]1C1=CC[C@@H]3[C@@]4(C)C(C=O)=C[C@@](C)(COS(C)(=O)=O)[C@@H]4C(=O)C[C@@]3(C)[C@]1(C)CC2`, the growth with T-47D breast is 33%; with BT-549 breast it was 42.9%; in the test on MDA-MB-435 melanoma, 62.3%; with SW-620 colon it was 35.9%; with MCF7 breast, 18.3%; with HCT-116 colon it was 5.35% (active). Further, the growth was 43.4% in the test on HCC-2998 colon and 23.1% in the test on KM12 colon.

Regarding `O=c1cc(-c2ccc(Cl)cc2)[nH]c2ccccc12`, the growth with T-47D breast is 87.2%; in the test with BT-549 breast it was 101%; in the test on MDA-MB-435 melanoma, 5.74% (active); with SW-620 colon, 56.9%; with MCF7 breast, 49.9%; with HCT-116 colon, 73.2%. Besides, the growth with HCC-2998 colon was 76.7%; in the test on KM12 colon, 43.7%.

Turning to `COc1cccc(-c2nn(-c3ccccc3)cc2-c2ccnc(NCCCNC(=O)c3ccccc3)c2)c1`, the growth in the test on T-47D breast was 4.22% (active); in the test with BT-549 breast, 14%; in the test with MDA-MB-435 melanoma, 5.43% (active); with SW-620 colon, 39.7%; in the test on MCF7 breast it was 33.4%; in the test on HCT-116 colon it was 36%. For the same compound, the figures for the growth with HCC-2998 colon and with KM12 colon were 52.3% and 33.6%, respectively.
